Sampled rows, rich in hits. Any-hit rate of the full collection: about 6.5%.
VACV mCherry inh: vaccinia inhibition (mCherry reporter) | Vaccinia virus mCherry reporter infection, fluorescence | Potency, µM (doses to about 36.5 µM), for the others: at the highest dose activity change, negative = inhibition, most hits filed as inhibitors | 310,000 tested, 0.63% active | AID 720579; calls by dose curve; tested in A549 cells; also: potency is read from the fitted curve at half-maximal effect; nearly all actives have a fitted effect of over 35% in size
Marburg entry inh: inhibitors of Marburg virus binding or cell entry. Marburg virus pseudotyped entry inhibition, cell reporter. Potency, µM (series often up to 37.8 µM), inactives show at the top dose activity change, negative = inhibition, hits mostly inhibitors. 300,000 tested, 1.8% active; calls by dose curve; tested in HEK293 cells; also: potency is read from the fitted curve at half-maximal effect
FMDV inh: antivirals against foot and mouth disease virus; Potency, µM (doses to about 57.9 µM), without a hit: at the highest dose activity change, negative = inhibition, actives largely listed as inhibitors; 410,000 tested, 1.2% active; FMDV antiviral cell-based qHTS; calls by dose curve; tested in HEK293T cells; also: read-out not given here; potency is read from the fitted curve at half-maximal effect; nearly all actives have a fitted effect of over 45% in size
VACV Venus inh: vaccinia inhibition (Venus reporter); 330,000 tested, 0.46% active; AID 720580; Vaccinia virus Venus reporter expression, fluorescence; Potency, µM (series often up to 36.5 µM), for inactives: at the top dose activity change, negative = inhibition, usual class: inhibitors; calls by dose curve; tested in A549 cells; also: potency is read from the fitted curve at half-maximal effect; nearly all actives have a fitted effect of over 30% in size
HCMV inh: human cytomegalovirus inhibition; HFF cells, HCMV-luciferase reporter, 72 h; hits give low values; activity change, negative = inhibition, % at 57.5 µM; 410,000 tested, 4.5% active; AID 1259415; in the data active = activity change below about -60%; inconclusive = no clear call, values can overlap the other calls; inactive = above about -39%
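Compounds were evaluated in HFFs infected with an HCMV luciferase reporter virus (MOI 1 PFU/cell). Luciferase in lysates collected 72 h post infection served as the replication measure.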
Lassa entry inh: Lassa virus entry inhibition; Lassa virus pseudotype entry inhibition, cell reporter; Potency, µM (doses to about 37.9 µM), for inactives: at the top dose activity change, negative = inhibition, most hits filed as inhibitors; 300,000 tested, 1.2% active; AID 540256; calls by dose curve; tested in HEK293 cells; also: potency is read from the fitted curve at half-maximal effect; nearly all actives have a fitted effect of over 50% in size
* hit, by the source's call; i = inactive; ? = inconclusive; / = no result given; [ ] = dose if it differs, or a comment. % is scaled to controls: 0 for no effect and ±100 for the full control effect.

SMILES | VACV mCherry inh | Marburg entry inh | FMDV inh | VACV Venus inh | HCMV inh | Lassa entry inh
COc1ccc(S[C@]2(C(=O)N3CCOCC3)CC(=O)N(c3ccc4ccccc4c3)[C@@H]2c2ccc(OC)cc2)cc1 | / | / | / | / | -10 | /
C=C1C=C(C(F)F)n2ncc(C(=O)N3CCCCC3)c2N1 | -1% | / | / | -11% | / | /
O=C(Nc1ccccc1)c1nc[nH]c1C(=O)O | -12%[7.34 µM] | ? | -2% | -10%[7.34 µM] | -19 | 12%[46.1 µM]
O=C(Nc1ccc2cn[nH]c2c1)c1ccccc1F | i | ? | 9% | -1% | 92 | ?
Brc1ccc(-c2nc(-c3ccccn3)no2)o1 | i | 7.9µM* | -59% | -25% | -6 | 8.9µM*
C=CCn1c(C)cc(-c2csc(NCC)n2)c1C | -1% | ? | 8% | 19% | -63* | -29%
CCOc1cc(/C=N/NC(N)=O)cc(Br)c1OCC(=O)Nc1ccccc1C | -22% | 11µM* | -18% | -10% | -21 | -4%
Cc1onc(-c2ccccc2)c1C(=O)Nc1ccc(Cl)c(S(=O)(=O)N2CCOCC2)c1 | / | / | ? | / | -103* | /
COc1ccc(-n2c(C)cc(C(=O)COC(=O)Cn3cnc4ccccc43)c2C)cc1 | ? | -27% | -25% | -30% | ? | 10%
O=C(CN1C2=NCCCN2c2ccccc21)c1ccc([N+](=O)[O-])cc1 | / | ? | -4% | / | -66* | -14%
O=[N+]([O-])c1ccc(NC(=S)NCCc2ccc(F)cc2)cc1 | ? | ? | -16% | ? | -98* | ?
Cc1cc(/C=C2/C(=O)NN(c3ccccc3)C2=O)c(C)n1-c1cccc(O)c1 | -9% | ? | 45µM* | -9% | ? | 4µM*
COc1ccccc1NC(=O)OC[C@@H]1CSCCS(=O)(=O)N1 | / | ? | / | / | -20 | /
O=C(Oc1ccc(NC2=C(Cl)C(=O)c3ccccc3C2=O)cc1)c1ccc([N+](=O)[O-])cc1 | / | 1% | ? | / | / | /
COc1ccc(CCNC(=O)CSc2nnnn2-c2cccc(C(C)=O)c2)cc1OC | -5% | 12%[46.1 µM] | -3% | 3% | -3 | 8%[46.1 µM]
CCn1c(-c2ccccc2F)nc2cc(NC(C)=O)cc(C(=O)N3CCNC(=O)C3CC(=O)OC)c21 (stereo not given) | -14% | / | -14% | -10% | / | /
O=C(/C=C/c1ccc(S(=O)(=O)N2CCOCC2)cc1)NC(=S)NCCCn1ccnc1 | -16% | ? | -10% | ? | -82* | ?
Cc1cccc(C)c1OCC(=O)Nc1nonc1-c1ccc(Br)cc1 | -8% | 0%[46.1 µM] | -4% | 5% | -19 | ?
COc1ccc(N=N/C(=C\O)C(=O)c2cccs2)cc1 | ? | -29%[46.1 µM] | -8% | 7% | -92* | ?
Cc1ccc(Cl)cc1N1CCN(C(=O)c2noc(C(C)C)c2[N+](=O)[O-])CC1 | / | / | -28% | / | -92* | /
COc1ccccc1C(=O)NC(=S)Nc1ccc(NC(=O)c2ccco2)cc1 | -3% | ? | -2% | -3% | -75* | -2%[46.1 µM]
Nc1cc2ccncc2c2ccccc12 | -8% | / | -21% | -25% | -96* | /
Cc1ccccc1NC(=O)Cn1c(=O)oc2cc(Br)ccc21 | i | / | -24% | -7% | -16 | ?
Cc1ccc2c(c1)CN(CCNC(=O)c1cc3ccccc3oc1=O)CC(C)O2 (stereo not given) | -7% | / | 0% | 1% | / | /
CSC1=C(C#N)[C@H](C)CC(=O)N1 | / | -17% | / | / | / | /
SMILES | VACV mCherry inh | Marburg entry inh | FMDV inh | VACV Venus inh | HCMV inh | Lassa entry inh
Cc1ccccc1-c1ccc2ncnc(-n3ccnc3)c2c1 | / | / | 40µM* | / | / | /
CCOC(=O)c1sc(N2C(=O)c3oc4ccc(F)cc4c(=O)c3C2c2ccc(C)cc2)nc1C (stereo not given) | 17% | / | / | 20% | / | /
c1cncc(-c2nc(NCCCn3ccnc3)c3ccccc3n2)c1 | -8% | ? | -11% | -1% | -67* | -3%
COc1cccc(CNC(=O)c2c(C)oc3ncnc(N4CCOCC4)c23)c1 | -9% | / | -8% | -8% | -13 | ?
CNc1ncnc(Sc2nc(N)nc3nc[nH]c23)c1[N+](=O)[O-] | 5µM* | ? | ? | ? | -77* | 2.5µM*
C[C@H]1CC[C@H]2C(=O)O[C@H](COc3ccc(C(C)(C)C)cc3)CN2[C@H]1c1ccc(Br)cc1 | / | -12%[14.2 µM] | / | / | / | ?
CCCc1nn2c(=O)cc(COC(=O)c3ccccc3NC(=O)c3cccs3)nc2s1 | -6% | / | -3% | 4% | 14 | -20%[46.1 µM]
O=C(O)c1ccc(N/N=C/c2ccc3c(c2)OCO3)cc1 | -17% | ? | 25µM* | -12% | -73* | ?
CCOC(=O)CC1(Cc2ccccc2)Oc2ccccc2O1 | / | / | / | / | -35 | /
CCOCCCNC(=O)c1ccc2c(c1)N=C(CC)c1cc(Br)ccc1S2 | -21% | ? | -20% | ? | -88* | ?
CCOc1ccc2c(c1)C(=O)C(=O)N2CC1COc2ccccc2O1 (stereo not given) | / | / | ? | / | -65* | /
CC(C)NC(=O)COC(=O)c1ccccc1OCC(=O)Nc1ccc(Br)cc1 | -12% | / | / | -7% | / | /
Cn1ccc2c(/C=C/c3ccc(F)cc3)cc3c(c21)C1CCC3O1 (stereo not given) | 10% | / | -15% | -11% | -16 | /
COc1ccc(N2CCN(c3ncnc4scc(-c5ccccc5)c34)CC2)cc1 | ? | ? | ? | -3% | -36 | -10%[46.1 µM]
CCc1ccc(-n2nc3cc(C)c(NC(=O)c4cc(Cl)ccc4OC)cc3n2)cc1 | -10% | ? | -6% | -5% | 11 | 1%[46.1 µM]
CCCCNC1C(CC)C(CCC)C(C#N)(C#N)C1(C#N)C#N (stereo not given) | / | ? | 32µM* | -26% | / | ?
CC(C)C[C@@H]1COc2cccc(N3CCCC3)c2S(=O)(=O)N1 | / | / | / | / | -35 | 23%[46.1 µM]
CCC(C)n1ncn(-c2ccc(N3CCN(c4ccc(OCC5COC(Cn6cncn6)(c6ccc(Cl)cc6Cl)O5)cc4)CC3)cc2)c1=O (stereo not given) | -9% | / | ? | ? | -66* | /
COc1ccc(OCCn2c(=N)n(CCO)c3ccccc32)cc1 | -20% | ? | -27% | -8% | -10 | -27%
C/C(=N/NC(=O)NC12CC3CC(CC(C3)C1)C2)c1ccccc1 | / | / | 7% | / | -62* | /
CCOc1ccc(-c2ccc(NS(=O)(=O)c3ccc(C)cc3)cc2)nn1 | -9% | / | 29% | -5% | -10 | -1%[46.1 µM]
CCCCCc1ccc(CC(=O)Nn2c(C)nc3ccccc3c2=O)cc1 | -30% | 1% | / | -25% | -69* | -19%
O=C(Nc1cccc(Cl)c1Cl)c1cc2nc(-c3ccc4c(c3)OCO4)cc(C(F)(F)F)n2n1 | 5% | 0%[46.1 µM] | -10% | 1% | -4 | 5%[46.1 µM]
COCCCNc1ncnc2c1sc1nc(-c3ccco3)c3c(c12)CC(C)(C)OC3 | -13% | -20% | -30% | -11% | 57 | ?
O=C(NCc1cccs1)c1ccc(N2CCCCC2)nc1 | -10% | -2% | / | ? | 21 | -16%

Screens as filed in PubChem.
